Among all 48,000 compounds or so, about 13,000 (27%) showed an effect of 50% or more. This is one part of the list.
What follows are compounds tested on Wolbachia pipientis (assay: Anti-Wolbachia Cell-Based Screen). Conditions: 5 µM.
Assay type: functional
Parameters: scale not given: in the data most compounds retested in dose-response had high values

Row | SMILES | Percent Effect
1 | CCS(=O)(=O)N1Cc2nccn2CC(CN2CCCC2)C1 (configuration not stated) | -0.1339%
2 | Cn1nnc2c1CCN(C(=O)CC1CC1)C2COCCN1CCCC1 (configuration not stated) | -8.962%
3 | CNC(=O)C1(c2cnccn2)CCCN1C(=O)c1ncccc1C (configuration not stated) | 109.2%
4 | CC(C)Cc1noc(CN2CCOC(Cn3cncn3)C2)n1 (configuration not stated) | -1.295%
5 | Cc1ccc(CNC(=O)NCCCn2nc3ccccn3c2=O)s1 | 0.9307%
6 | CN(c1cccnn1)C1CCN(C(=O)c2ccc3c(c2)COC3)CC1 | -3.847%
7 | CCCn1[nH]cc/c1=N\C(=O)CN1CCCC1Cn1nc(C)nc1C (configuration not stated) | -1.859%
8 | O=C(CNc1nc(C(F)(F)F)cs1)N1CCc2sccc2C1 | 8.259%
9 | Cn1cc(C2CCCN2C(=O)c2cnc(-c3ncccn3)s2)cn1 (configuration not stated) | 107.5%
10 | NCC1CCCN(c2nc(-c3ccccc3)nc3c2CCNCC3)C1 (configuration not stated) | -16.76%
11 | CCN(C(=O)CCn1cccn1)C1CC1 | 0.4672%
12 | CCn1ncnc1C1CC(=O)NCc2nc(N3CCOCC3)sc21 (configuration not stated) | 112.6%
13 | Cc1ccnc(N2C[C@@H]3CC[C@H](C2)N(CC2CCC2)C3=O)n1 | 15.62%
14 | CCN1CCN(C)C2(CCN(Cc3ccsc3)CC2)C1=O.O=C(O)C(F)(F)F.O=C(O)C(F)(F)F | 94.35%
15 | O=C(NCCc1cccs1)NCC(O)c1cccc(F)c1 (configuration not stated) | 94.53%
16 | O=C1CCN(C(=O)C2(c3ccc(F)cc3)CCCCC2)CCN1 | -15.47%
17 | COc1cccc(CC(=O)N2CCN(c3cccc(C)c3)C(C)C2)c1 (configuration not stated) | 0.04468%
18 | CCN(CC)CCNC(=O)c1ccn(COc2cc(C)cc(C)c2)n1 | 5.075%
19 | CN(CC(N)=O)Cc1c(Cl)ccc2cccnc12 | 1.669%
20 | CC(C)n1cc(C(=O)NCCCn2ccnc2)c2n[nH]c(=O)c-2c1 | 123.9%
21 | Cc1ccc(F)cc1S(=O)(=O)N1C[C@@H](C)[C@@](C)(O)C1 | -12.21%
22 | Cc1cn(-c2ccccc2)nc1NS(=O)(=O)c1cc(C(=O)O)cs1 | 3.492%
23 | Cn1ccnc1SCC(=O)NCCC1CCCO1 (configuration not stated) | 1.622%

Row | SMILES | Percent Effect
24 | Cc1nc(CN2CCCC2Cn2ccnc2C(C)C)nc2ccccc12 (configuration not stated) | 0.1374%
25 | Cc1ccccc1SCC(=O)Nn1cnnc1 | -2.526%
26 | O=C(CC1CC1)N1CCC2(CC1)CN(c1ncc(F)cn1)CCO2 | -18.12%
27 | Fc1cnc(N2CC[C@@H](N3CCOCC3)[C@@H]2Cc2ccccc2)nc1 | -1.587%
28 | CCN(CC)[C@@H]1CN(C(=O)c2ccnnc2)[C@@H]2CCCO[C@H]12.O=C(O)C(F)(F)F | -6.627%
29 | c1ccc(COCCN2CCc3[nH]cnc3C2c2ccco2)cc1 (configuration not stated) | -0.996%
30 | CCN1CCC(CC(=O)N2CCN(c3ccccc3OC)CC2C)CC1 (configuration not stated) | 10.24%
31 | CCn1cnnc1C1CCN(C(=O)c2ccoc2C)CC1 | 104.9%
32 | Cc1noc(CN2CCN(C(=O)c3ccccn3)CC2)n1 | -3.094%
33 | CNC(=O)c1cc2c(nc1NCC(C)C)CCN(S(C)(=O)=O)CC2 | -6.713%
34 | O=C(NC[C@@H]1CCCO1)c1cccnc1N1CCCC1c1ccccn1 (some centres not stated) | 123.2%
35 | O=C(Cc1cccc(Cl)c1)N[C@@H]1CCNC[C@H]1O | 4.451%
36 | COc1cccc(CN2CCC3(CCN(c4ncc(C)cn4)CC3)C2)c1.O=C(O)C(F)(F)F | 4.048%
37 | CCOCC(=O)Nc1ncn(Cc2cccc(Br)c2)n1 | 5.844%
38 | COCCN1CCCC(O)(CN2CCN(Cc3ccncc3)CC2)C1=O (configuration not stated) | -1.626%
39 | CCCc1cc(N2CCCC2Cn2nc(C)cc2C)n2ncnc2n1 (configuration not stated) | -3.923%
40 | O=C1CSc2ccc(C(=O)N3CCCC(n4cccn4)C3)cc2N1 (configuration not stated) | 11.58%
41 | Cl.c1cnc(N2CCCC(NCc3cccc4c3OCCO4)C2)nc1 (configuration not stated) | 11.77%
42 | Cc1ccoc1C(=O)N1C[C@@H]2[C@@H](C1)OCC(=O)N2Cc1cccnc1.O=C(O)C(F)(F)F | 8.295%
43 | O=C(Cc1ccsc1)N1CCC(O)(CN2CCc3ccccc3C2)C1 (configuration not stated) | 104.8%
44 | O=C(C1CCCOC1)N1CCCc2ccccc21 (configuration not stated) | -6.498%
45 | COCCCN1CC2(CCN(C(=O)c3ncc(F)cc3F)CC2)CC1=O | 74.04%
46 | COCc1noc(C2(c3ccc(OC)cc3)CCOCC2)n1 | -14.42%

Row | SMILES | Percent Effect
47 | COCc1ncn2c1CN(S(=O)(=O)c1cccc(F)c1)CC2 | -3.986%
48 | Cc1ccc(CN2CC[C@H]3C[C@H](c4nc(C5CC5)cs4)O[C@@H]3C2)o1 | 7.352%
49 | CNC(=O)[C@H]1C[C@@H]2CN(S(=O)(=O)Cc3ccccc3)C[C@@H]2N1C.O=C(O)C(F)(F)F | -3.951%
50 | COCCN1C(=O)CCC12CCCN(C(=O)CC1CC1)CC2 (configuration not stated) | 103.4%
51 | CC(C)(C)c1nnc(CNc2cc(F)ccc2OCC2CCCO2)o1 (configuration not stated) | 0.05226%
52 | COc1cccc2[nH]cc(CCNC(=O)N3CCC[C@H]3CO)c12 | 0.855%
53 | CCn1ncc2c1C(COCC1CC1)N(Cc1ccccn1)CC2.O=C(O)C(F)(F)F.O=C(O)C(F)(F)F (configuration not stated) | 3.009%
54 | COC(=O)N1CCCC(C(=O)Nc2nc(C)c(SC)s2)C1 (configuration not stated) | -4.415%
55 | Cc1cc(-n2nc(C)nc2-c2cn(CCN)nn2)ccn1 | -45.52%
56 | CC(NC(=O)N(C)Cc1ccsc1)c1ccc2c(c1)NC(=O)CO2 (configuration not stated) | -9.283%
57 | CCOCc1nn(CC2CC2)c2c1CN(Cc1ccco1)CC2.O=C(O)C(F)(F)F | -45.76%
58 | CN(C)C(=O)CNC(=O)c1ccc2c(-c3nccs3)noc2c1 | -0.7255%
59 | Cc1nc(N)ncc1C(=O)N1CCCC(CCc2ccccc2F)C1 (configuration not stated) | 102.1%
60 | COC1CCN(c2cc(C(C)C)nc3ccnn23)C1 (configuration not stated) | -6.556%
61 | O=C1CN(C(=O)c2cc(-c3ccco3)nc3c(Cl)cccc23)CCN1 | -11.35%
62 | CCOCc1nn(C)c2c1CN(Cc1cccs1)CC2.O=C(O)C(F)(F)F | 87.87%
63 | c1cnn(CCC2CCN(Cc3ccc4[nH]ccc4c3)CC2)c1 | -20.25%
64 | Cc1ccc(NS(=O)(=O)c2cc3c(c(C(=O)O)c2)OCCO3)c(F)c1 | -7.996%
65 | O=C(CCc1cccs1)N1CCCCC1Cn1cccn1 (configuration not stated) | 8.16%
66 | CN(Cc1nc2ccccc2[nH]1)C(=O)CN(C)c1ccc(Cl)cn1 | 9.224%
67 | Cc1cc(C)nc(N2CCN(Cc3nccn3C)CC2)n1.O=CO | 104.1%

Source: ChEMBL document CHEMBL3988442, “University of Dundee, Small-Polar-MMV Screening Library” (2021)
